Experimental data from PubChem BioAssay AID2391 (Southern Research Specialized Biocontainment Screening …, 2010).
Out of some 310,000 compounds screened, about 410 (0.13%) were called active. Not shown: some 2% with an inconclusive outcome. How the calls were made is not given here. A selection follows. Entries with a potency or affinity are not part of this list.

Assay: RSV antiviral activity via CPE protection, HEp-2 cells, primary 10 µM value included (AID 2391)
Details: RSV-induced CPE inhibition, at 10 µM, hits give high values

CPE inhibition, inactive:
C(=C/c1ccnc2nc(SC/C=C/c3ccccc3)nn12)/c1ccccc1 2.09%, Cc1cccc(CCNC(=O)c2nnc(Cc3ccc(Cl)cc3)o2)c1 2.96%, CNc1cc(C(F)(F)F)nc(-c2ccccn2)n1 -0.28%, COc1cc(OC)cc(C(=O)Nc2cccc3c2CCCC3)c1 -0.47%, C=CCn1c(=O)c2c3c(sc2n2c(Nc4ccccc4)nnc12)CCCC3 13.3%, O=C1OC(CCl)CN1Cc1ccc([N+](=O)[O-])cc1 (stereo not drawn) 0.81%, Cc1ccc(C)c(NC(=O)CN(C)C(=O)c2ccc(S(=O)(=O)N3CCCCCC3)cc2)c1 0.63%, O=C(CNC(=O)c1ccc(Br)cc1)N=Nc1c(O)[nH]c2ccc([N+](=O)[O-])cc12 6.52%, Cc1ccccc1NCC(=O)N=Nc1c(O)[nH]c2ccc([N+](=O)[O-])cc12 0.48%, O=C(CNC(=O)c1ccco1)N=Nc1c(O)[nH]c2ccc(Br)cc12 7.48%, Cc1ccc(NCC(=O)N=Nc2c(O)[nH]c3ccc([N+](=O)[O-])cc23)cc1 2.27%, O=C(O)c1ccccc1N=Nc1c(O)[nH]c2ccc([N+](=O)[O-])cc12 1.41%, O=C(N=Nc1c(O)[nH]c2ccc([N+](=O)[O-])cc12)c1ccccc1Cl 3.59%, Clc1cnc(N/N=C/c2ccco2)c(Cl)c1 5.1%, O=C(CC1C(=O)NCCN1Cc1ccoc1)NCc1cccc(OC(F)(F)F)c1 (stereo not drawn) -0.85%, CC(Sc1nnc(CNC(=O)c2ccco2)n1C)C(=O)Nc1nccs1 (stereo not drawn) -0.02%, CCN(CC(=O)NCc1ccc(F)cc1)C(=O)COc1ccc2ccccc2c1 1.64%, COC(=O)CSc1nnc(CNC(=O)c2ccccc2F)n1-c1ccc(F)cc1 1.47%, CSc1ccc(NC(=O)N2CCC(C(=O)c3ccc(F)cc3)CC2)cc1 8.24%, COc1ccc(S(=O)(=O)N2CCN(C(=O)c3ccc4ccccc4n3)CC2)cc1 3.49%, Cc1cc(C)c(NC(=O)CSc2nnc(CNC(=O)c3ccco3)o2)c(C)c1 -0.65%, COc1ccccc1-c1oc2ccccc2c1C#CCCO 3.39%, Cc1cccc(-c2oc3ccccc3c2C#CCCCCO)c1 3.25%, COc1cc(C2NC(C(=O)O)Cc3c2[nH]c2ccccc32)cc(OC)c1OC (stereo not drawn) 5.99%, CCC(=O)Nc1nnc(SCC(=O)c2ccc3c(c2)Cc2ccccc2-3)s1 42.4%, CC(=O)Nc1nnc(SCC(=O)c2ccc(F)cc2)s1 1.4%, Cc1c(NC(=S)Nc2ccc(Cl)cc2)c(=O)n(-c2ccccc2)n1C 2.83%, Cc1c(Cl)cccc1NC(=S)NCCN1CCOCC1 1.32%, COc1ccc(C(=O)COc2ccc3c(C)cc(=O)oc3c2)cc1 1.42%, Cc1ccc(-c2nnc3c4ccccc4c(C)nn23)cc1S(=O)(=O)N1CCN(CCO)CC1 8.23%, Cc1ccc(-c2nnc3c4ccccc4c(C)nn23)cc1S(=O)(=O)N1CCN(C)CC1 0.37%, Cc1nn2c(-c3ccc(S(=O)(=O)N4CCN(C)CC4)o3)nnc2c2ccccc12 -1.89%, COc1ccc(-c2nnc3c4ccccc4c(C)nn23)cc1S(=O)(=O)N1CCN(CCO)CC1 -0.91%, Cc1cc(NC(=O)CCC(=O)N(Cc2ccco2)C2(C(=O)NC3CCCC3)CCCCC2C)no1 (stereo not drawn) 2.17%, O=C(c1ccc(F)cc1)N1C2CCC1CC(O)(c1ccc(F)cc1)C2 (stereo not drawn) 0.65%, COc1ccc(S(=O)(=O)N2CCCCC2)cc1C(=O)N1CCCCCC1 1.11%, CC1Cc2ccccc2N1C(=O)COC(=O)c1ccc(Br)o1 (stereo not drawn) -0.89%, Cc1ccc(NC(=S)N2CCC(O)CC2)c(C)c1 3.11%, Cc1cccc(C)c1NC(=O)CN(C)CC(=O)c1c(N)n(Cc2ccccc2)c(=O)n(C)c1=O 0.19%, Cc1ccc2nc(C)cc(C(=O)OCC(=O)Nc3c(C)n(C)n(-c4ccccc4)c3=O)c2c1 2.74%, Cc1c(NC(=O)COC(=O)c2cc(-c3cccc4ccccc34)nc3ccccc23)c(=O)n(-c2ccccc2)n1C 1.88%, COc1ccc(/C=N/NC(=O)Cc2ccc(Cl)cc2)cc1OC 1.07%, COc1ccc(NC2=C(NC(C)=O)C(=O)c3ccccc3C2=O)cc1 -0.06%, CN(C)c1ccc(NC2=C(Cl)C(=O)c3ccccc3C2=O)cc1 -2.87%, CCC1=NN2C(=N)/C(=C\c3cccn3-c3ccc(C)c(C)c3)C(=O)N=C2S1 15.3%, CCC1=NN2C(=N)/C(=C\c3cccn3-c3ccc(C)cc3C)C(=O)N=C2S1 16.1%, c1ccc(-n2cc(CN3CCCC3)c(-c3ccc4c(c3)OCO4)n2)cc1 5.52%, Cc1ccc(NC(=O)c2sc(N)nc2-c2ccc([N+](=O)[O-])cc2)cc1C -0.73%, Cc1ccccc1C(=O)NC(C)C(c1cccs1)N1CCOCC1 (stereo not drawn) -0.28%, Cc1nn(-c2ccccc2)c2nc(N)c(C#N)c(-c3ccc(O)c(O)c3)c12 39.2%, Cc1nn(-c2ccc(F)cc2)c2nc(N)c(C#N)c(-c3ccc(O)c(O)c3)c12 0.04%, Cc1ccc(C)c2c1cc(C)c1nnc(SCC(=O)NCc3ccc4c(c3)OCO4)n12 2.14%, CCOC(=O)/C(C#N)=C/c1c(N2CCN(c3ccc(OC)cc3)CC2)nc2c(C)cccn2c1=O 7.79%, Cc1ccc(N2CC(O)Cn3c2nc2c3c(=O)n(C)c(=O)n2C)cc1 (stereo not drawn) 0.84%, Cc1csc(NC(=O)CSc2nnc(C)c(=O)n2N)n1 -0.18%, NNC(=O)c1[nH]c(-c2ccccc2)cc1-c1ccccc1 0.95%, O=C1c2ccccc2C(Nc2ccccc2)N1Cc1ccc2c(c1)OCO2 (stereo not drawn) 8.65%, O=C1c2ccccc2C(Nc2ccc3c(c2)OCO3)N1Cc1ccc2c(c1)OCO2 (stereo not drawn) 13.8%
